IMPase inh – qHTS Assay for Identifying the Cell-Membrane Permeable IMPase Inhibitors | 120,000 tested, under 10 active | Inositol monophosphatase 1 (Rattus norvegicus), P97697 | inhibition (IP1 accumulation), % at 46.1 µM | CHO-M1 cells, IP1 accumulation, HTRF TR-FRET ratio; active means well fitted curve in the direction sought with a large enough effect in the signal ratio, not every such curve was filed as active; inconclusive means small, poorly fitted or top-dose-only effect, or a change in a side signal; inactive means no such curve, though single readings can be large or run the other way; the % refers to the signal ratio;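 further: cells stimulated with carbachol in lithium chloride buffer; higher means more IMPase inhibition seen as more IP1 and lower FRET ratio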
Target sequence (P97697 whole entry, looked up): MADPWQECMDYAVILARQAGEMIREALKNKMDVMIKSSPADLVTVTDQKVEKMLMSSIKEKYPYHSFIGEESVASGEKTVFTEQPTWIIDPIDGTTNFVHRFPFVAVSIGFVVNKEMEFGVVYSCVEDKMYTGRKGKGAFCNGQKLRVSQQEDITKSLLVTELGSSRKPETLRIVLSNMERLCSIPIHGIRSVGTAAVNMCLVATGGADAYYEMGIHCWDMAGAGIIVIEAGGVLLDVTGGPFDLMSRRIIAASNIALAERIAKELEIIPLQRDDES
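Measured: the HTRF emission ratio (665/620 nm) plus the 620 nm donor channel, each fitted to the Hill equation to give AC50. Cells were CHO-M1 given compounds up to 46 uM and a 30 min carbachol stimulation at 37C.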
HTT ATP protect – qHTS Multiplex Assay to Identify Dual Action Probes in a Cell Model of Huntington: Cytoprotection (ATP); 230,000 tested, 0.14% active; PC12 HTT-Q103 induced, cytoprotection, ATP luminescence, 40 h; Potency, µM (series often up to 56.4 µM), most hits filed as activators; further: nearly all actives have a fitted effect of over 45% in size
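Rat PC12, Q103 Htt exon1-GFP fusion, ecdysone promoter; tebufenozide inducer 100 nM final; compound titration; qHTS, 1500 cells/well; ATPlite luminescent read.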
HTT aggregate – qHTS Multiplex Assay to Identify Dual Action Probes in a Cell Model of Huntington: Aggregate Formation (GFP) | 220,000 tested, 1.1% active | PC12 HttQ103-GFP aggregates, Acumen cytometry, 40 h | Potency, µM (doses to about 46.1 µM), usual class: inhibitors; further: nearly all actives have a fitted effect of over 60% in size
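Inducible Q103 Huntingtin exon 1–GFP PC12 line, 1500 cells/well in phenol red free DMEM with 5% equine and 5% calf serum. Tebufenozide 100 nM induced expression; compounds titrated; aggregates quantified by cytometry.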
NPSR antagonist – qHTS Assay for Antagonists of the Neuropeptide S Receptor: cAMP Signal Transduction; CHO-NPSR cells, cAMP TR-FRET, antagonist mode; Potency, µM (series often up to 38.3 µM), usual class: inhibitors; 220,000 tested, 1% active; further: nearly all actives have a fitted effect of over 50% in size
Target sequence (Q6W5P4 whole entry, looked up): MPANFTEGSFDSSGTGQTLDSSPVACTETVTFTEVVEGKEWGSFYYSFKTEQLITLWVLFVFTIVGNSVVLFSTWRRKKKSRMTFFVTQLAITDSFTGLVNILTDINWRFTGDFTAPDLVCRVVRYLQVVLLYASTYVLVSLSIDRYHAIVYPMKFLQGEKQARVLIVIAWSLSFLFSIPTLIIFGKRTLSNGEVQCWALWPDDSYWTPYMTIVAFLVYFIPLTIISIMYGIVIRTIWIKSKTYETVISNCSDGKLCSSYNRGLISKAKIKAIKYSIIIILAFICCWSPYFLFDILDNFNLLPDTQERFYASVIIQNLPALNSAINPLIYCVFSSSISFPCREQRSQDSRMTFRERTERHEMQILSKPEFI
IMPase Li inh – qHTS Assay for Identifying the Cell-Membrane Permeable IMPase Inhibitors: Potentiation with Lithium | CHO-M1 cells, IP1 TR-FRET (IP-One), carbachol + lithium | Potency, µM (doses to about 59.4 µM), most hits filed as inhibitors | 210,000 tested, 0.35% active;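 further: IP1 builds up when IMPase is blocked and the TR-FRET signal falls; nearly all actives have a fitted effect of over 50% in size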
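Lithium-sensitised IP1 accumulation assay; M1-expressing CHO cells treated 30 min at 37C with compound. Competitive antibody detection by time-resolved FRET followed a 10 min room-temperature lysis step.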
PNC inhibitor – High Content Assay for Compounds that inhibit the Assembly of the Perinucleolar Compartment; activity change (PNC), negative = inhibition, % at 10 µM; AID 2417, 2010; 140,000 tested, 3.1% active; PC3M PTB-GFP, PNC prevalence imaging, 16 h; stronger effect = lower value;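 active means readout at or below -70, meaning at least 70% loss of cells showing the perinucleolar compartment, a nuclear body marking cancer cells; inconclusive means readout between -30 and a set limit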
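PC3M cells stably expressing PTB-GFP, 750–1000 cells/well, treated 16 h at 37 °C with compound (23 nl of library stock), in duplicate. After paraformaldehyde fixation and Hoechst stain, imaged at 20x; PNC prevalence scored by image analysis.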
Of the large screens only hits and unclear results are named; the others gave an inactive call; ! = not active in a repeat. Sampled rows, rich in hits. Any-hit rate of the full collection: about 3.4%. Unless noted, the call rests on the fitted dose curve; in most records, active means well fitted curve in the direction sought with a large enough effect; inconclusive means small, poorly fitted or top-dose-only effect, or another doubt; inactive means no such curve, though single readings can be large; an effect the other way counts as inactive or inconclusive.

CCCCCCCCCCCCCCC/C=C\[C@H](O)[C@@H](NC(=O)CCCCCCCCCCCCC)OC (tested in a mixture with another compound)	none (no result: HTT aggregate, NPSR antagonist, IMPase Li inh, PNC inhibitor)
Nc1c(S(=O)(=O)c2ccccc2)csc1C(=O)O	none (no result: IMPase inh, PNC inhibitor)
Cc1ccc2[nH]c(=O)c(CN(CCc3ccccc3)C(c3nnnn3Cc3ccco3)C(C)C)cc2c1 (stereo not drawn)	none (no result: IMPase inh, IMPase Li inh, PNC inhibitor)
COc1ccc(N(C(=O)CCl)C(C(=O)NCCc2ccccc2)c2cccs2)cc1Cl (stereo not drawn)	NPSR antagonist inconclusive, PNC inhibitor inconclusive
O=C(Nc1ccc(F)cc1)c1ccc(COc2ccccc2)cc1	IMPase Li inh 13µM, PNC inhibitor inconclusive (no result: IMPase inh, HTT ATP protect)
O=C(NC1CCCCCCC1)c1cc(COc2ccc3ncccc3c2)on1	HTT aggregate 3.2µM (no result: IMPase inh, PNC inhibitor)
CCOc1ccccc1C(=O)N1c2ccccc2Sc2ccccc21	HTT ATP protect inconclusive, HTT aggregate 16µM
CCCc1cc2c(n1CCc1ccc(Cl)cc1)C(C)C1CN(C(=O)c3ccccc3)C(C)(C(=O)OC)C21 (stereo not drawn)	none (no result: IMPase inh, HTT aggregate, NPSR antagonist, PNC inhibitor)
CC12CCC(C1)C(C)(C)C2=O (stereo not drawn)	none (no result: IMPase inh, NPSR antagonist, IMPase Li inh, PNC inhibitor)
Cc1nn(-c2ccccc2)c(N2CCCC2)c1/C=N/NC(=O)c1cc2ccccc2cc1O	none
Cc1cc(C)c2nc(SCC(=O)N3CC(=O)Nc4ccccc43)c(C#N)cc2c1	PNC inhibitor -104
Cc1ccc(-n2c(-c3ccc(Cl)cc3)c[n+]3c2CCC3)cc1	none (no result: IMPase inh, IMPase Li inh, PNC inhibitor)
COc1ccc(-n2nc(C(=O)NCc3ccco3)c3ccccc3c2=O)cc1	IMPase Li inh inconclusive, PNC inhibitor -83.9
CCOC(=O)c1c(C)n(-c2ccccc2)c2ccc(OC(=O)c3cccc(OC)c3OC)cc12	none (no result: HTT ATP protect, HTT aggregate, NPSR antagonist, IMPase Li inh, PNC inhibitor)
CCCCCCN1C=CC(=C2C(=O)c3ccccc3C2=O)C=C1	none (no result: IMPase inh, PNC inhibitor)
O=C(COC(=O)c1ccc([N+](=O)[O-])s1)Nc1ccccc1	PNC inhibitor inconclusive (no result: IMPase inh)
O=C(Cc1cccs1)N1CCN(C(=O)C2CCCO2)CC1 (stereo not drawn)	PNC inhibitor -120
CCOc1ccc(NC(=O)CSc2nc3ccccc3c(=O)n2CCNC(C)=O)cc1	PNC inhibitor -107
O=C(/C=C/c1ccccc1[N+](=O)[O-])N1CCN(C(=O)c2ccco2)CC1	HTT ATP protect inconclusive (no result: IMPase inh, PNC inhibitor)
Clc1ccc2c(c1)C(N1CCNCC1)=Nc1ccccc1O2	HTT ATP protect 0.35µM!, NPSR antagonist inconclusive
Cc1ccccc1OCC1CN(CN2CCOCC2)C(=O)O1 (stereo not drawn)	PNC inhibitor -87
O=[N+]([O-])c1ccc(CCO)cc1	none (no result: IMPase inh, HTT aggregate, NPSR antagonist, PNC inhibitor)
CCOc1cc(NC(=O)C2CCCO2)c(OCC)cc1NC(C)=O (stereo not drawn)	PNC inhibitor -94
Cc1ccc(C2=CC(c3ccc(N(C)C)cc3)n3nnnc3N2)cc1 (stereo not drawn)	HTT aggregate 10µM
C/C(=C\c1ccco1)C1C(C#N)=C(N)Oc2n[nH]c(-c3ccc(C)cc3)c21 (stereo not drawn)	HTT ATP protect 3.5µM
CCCCS(=N)(=O)CC[C@H](N)C(=O)O (stereo partly drawn)	none (no result: IMPase inh, HTT ATP protect, HTT aggregate, PNC inhibitor)
c1ccc(-c2csc3ncnc(NCC4COc5ccccc5O4)c23)cc1 (stereo not drawn)	HTT aggregate 8.9µM (no result: IMPase inh)
C=CCn1c(=O)n(CCOC)c(=O)c2sc3ccccc3c21	HTT aggregate 22.4µM
O=C(Nc1nc(-c2ccccc2)cs1)c1ccccc1NS(=O)(=O)c1ccc(F)cc1	HTT aggregate 1.8µM, NPSR antagonist inconclusive (no result: IMPase inh)
COc1cccc(Nc2ncc3ncc(=O)n(CCc4ccccc4)c3n2)c1	none (no result: IMPase inh, HTT aggregate, NPSR antagonist, PNC inhibitor)
O=C1CC(SCc2nc3ccccc3[nH]2)C(=O)N1c1cccc(F)c1 (stereo not drawn)	HTT ATP protect inconclusive, HTT aggregate 4µM
COc1ccc2ncn(-c3ccccc3)c2c1	HTT aggregate 10µM
COc1ccc(-c2cc(OC(=O)c3cccc(Cl)c3)c3c(C)oc(C)c3c(=O)c2)cc1	none (no result: HTT ATP protect, HTT aggregate, NPSR antagonist, IMPase Li inh, PNC inhibitor)
Cc1ccc(NC(=O)CSc2nc3ccccc3c(=O)n2Cc2cccs2)cc1	HTT ATP protect inconclusive, IMPase Li inh 13µM
Cc1c(Cl)cccc1NC(=S)NCCC(c1ccccc1)c1ccccc1	PNC inhibitor inconclusive (no result: IMPase inh, HTT ATP protect)
COc1ccccc1CNC(=O)C(CC(C)C)NC(=O)C1CCC(C)CC1 (stereo not drawn)	PNC inhibitor -102.3
CCOC(=O)c1sc(NC(=O)CSc2n[nH]c(-c3ccccc3)n2)c(C#N)c1C	HTT aggregate 20µM
Cc1cc(C(=O)OCC(=O)c2ccc(Br)s2)no1	IMPase inh inconclusive, NPSR antagonist inconclusive, IMPase Li inh 6.3µM
CCCCCc1c(C)nc(N2CCc3ccccc3C2)[nH]c1=O	PNC inhibitor -117
O=C(c1ccccc1)N1CCN(C(=O)C23CC4CC(CC(C4)C2)C3)CC1	HTT aggregate inconclusive, PNC inhibitor -127
CCc1ccc2[nH]c(=O)c(C(c3nnnn3CCOC)N3CCN(c4ccc(F)cc4)CC3)cc2c1 (stereo not drawn)	HTT aggregate inconclusive, PNC inhibitor inconclusive
CCOC(=O)C(C)Sc1nc2c([nH]c3ccccc32)c(=O)n1C (stereo not drawn)	PNC inhibitor -119
CC(=O)N1c2ccccc2C(C)CC12CCCCC2 (stereo not drawn)	PNC inhibitor -83
CC1=NOC(=O)/C1=C/c1ccc(O)cc1	none (no result: IMPase inh, PNC inhibitor)
Cc1ccc(NC(=S)NCCc2ccc(S(N)(=O)=O)cc2)cc1C	HTT aggregate inconclusive, PNC inhibitor -109 (no result: IMPase Li inh)
C/C(=N/NC(=O)c1ccoc1C)c1ccc(NC(=O)c2ccncc2)cc1	HTT ATP protect inconclusive (no result: IMPase inh)
CC(=O)OC1C2CCC1C([N+]1(C)CCCCC1)CC2 (stereo not drawn)	none (no result: IMPase inh, PNC inhibitor)
CCOc1ccc(S(=O)(=O)N(C(=O)c2ccco2)c2cc3sc(=O)oc3c3ccccc23)cc1	HTT ATP protect 0.89µM (no result: IMPase inh)
c1ccc(-c2csc3nnc(SCc4ccc5c(c4)OCO5)n23)cc1	IMPase inh inconclusive, HTT aggregate 10µM
O=C1CCC(C(=O)NCc2cccnc2)N1 (stereo not drawn)	PNC inhibitor -100
